We go through 40 compounds from PubChem BioAssay (Tox21).

Records with an inconclusive call do not appear. A call without a number means that no potency is given here. Calls of active or inactive are those of the source. The call rests on the fitted dose curve; in most records, active means well fitted cell-killing curve with a large enough effect in the repeat runs; inconclusive means weak or mixed curves; inactive means no such curve, though single readings can be large or run the other way.

This assay in a line: qHTS assay to identify small molecule antagonists of the androgen receptor (AR) signaling pathway - cell viability counter screen (AID 743033; further: nearly all actives have a fitted effect of over 45% in size). The conditions noted are these: AR-bla HEK293 viability, CellTiter-Glo luminescence, 16 h; series mostly up to 58.5 µM. An excerpt: National Center for Advancing Translational Sciences [NCATS]
NIH Chemical Genomics Center [NCGC]
U.S. Environmental Protection Agency [EPA]
National Institutes of Environmental Health Sciences [NIEHS]
National Toxicology Program [NTP]
U.S. Food and Drug Administration [FDA]
Androgen receptor (AR), a nuclear hormone receptor, plays a critical role in AR-dependent prostate cancer and other androgen related diseases. Endocrine disrupting chemicals (EDCs) and their interactions with steroid hormone receptors like AR may cause disruption of normal endocrine function as well as interfere with metabolic homeostasis, reproduction, developmental and behavioral functions. To identify the compounds that inhibit AR signaling, GeneBLAzer AR-UAS-bla-GripTite cell line (Invitrogen, Carlsbad, CA, USA) containing a beta-lactamase reporter gene under control of an Upstream Activator Sequence (UAS) stably integrated into HEK293 cells was used to screen the Tox21 10K compound library. The cytotoxicity of the Tox21 compound library against the AR-bla cell line was tested in parallel by measuring the cell viability using CellTiter-Glo assay in the same wells.
Tox21 Assay Protocol Summary:
AR-bla cells were dispensed at 2,000 cells/5 uL of assay medium per well into black wall/clear-bottom 1536-well plates using a Multidrop Combi (ThermoFisher Scientific, Waltham, MA) dispenser. After the assay plates were incubated at a 37C and 5% CO2 for 4 hr, 23 nL of compounds dissolved in DMSO, positive controls or DMSO only was transferred to the assay plate by a Pintool station (Kalypsys, San Diego, CA), followed by addition of 1 uL of agonist (R1881) in culture medium using a Bioraptr Flying Reagent Dispenser (FRD) workstation (Beckman Coulter, Indianapolis, IN, USA). The plates were incubated at a 37C and 5% CO2 for 16 h. After 1 uL of LiveBLAzerTM B/G FRET substrate was added using a Bioraptr FRD, the plates were incubated at room temperature for 2 h and fluorescence intensity was measured by an Envision plate reader (PerkinElmer, Shelton, CT). For cell viability readout that measures cytotoxicity, 4 ul/well of CellTiter-Glo reagent was added into the assay plates using a Bioraptr FRD. After 30 min incubation at room temperature, the luminescence intensity in the plates was measured using a ViewLux (PerkinElmer) plate reader.
A general note: qHTS replaces the single test concentration by a dilution series.
For the compound `N#Cc1c(F)cccc1F`, the Potency entry is “inactive”. As to `O=S1(=O)c2cccc3cccc(c23)N1CCCN1CCN(c2ccc(F)cc2)CC1`, the Potency result is “inactive”. In the case of `O=C(Cl)c1c(Cl)cccc1Cl`, the Potency entry is “inactive”. In the case of `Cc1cc(NC(=O)C(=O)O)cc(C)c1Oc1ccc(O)c2c1CCC2`, the Potency result is “inactive”.

As to `Cc1ccccn1`, the Potency result was “inactive”.

As for `CCCCOc1ccc(CC(=O)NO)cc1`, the Potency result is “inactive”. The result for `CC1=CC(=O)/C(=C(/C)O)C(=O)O1` reads “inactive”; that for `CC(C)(C)c1ccc(S)cc1`, “inactive”. In the case of `CCC(=O)OC(C)(C)C1CC=C(C)CC1` (stereo not given), the Potency result is “inactive”.

With `CCN(CC)CCNC(C(=O)OCCC(C)C)c1ccccc1` (stereo not given), the Potency result is “inactive”. On to `CCN(CC)CCOC(=O)C1(c2ccccc2)CCCC1`, for which the Potency result was “inactive”.

As for `O=C(NS(=O)(=O)/C=C/c1cccs1)c1ccc(F)cc1Br`, the Potency result was “inactive”.

As to `C=CC(=O)OCCOC(=O)CCC(=O)O`, the Potency entry is “inactive”. Take `Nc1nc(N)c2nc(CNc3ccc(C(=O)N[C@@H](CCC(=O)O)C(=O)O)cc3)cnc2n1`: the Potency entry is “inactive”.

As to `CC1=CCC(C(C)C)C=C1` (stereo not given), the Potency result was “inactive”.

Take `CCCCc1cc2ccccc2c(OCCN(C)C)n1`: the Potency result is “inactive”.

Regarding `COC(=O)CSc1cc(N=c2sc(=O)n3n2CCCC3)c(F)cc1Cl`, the Potency entry was “inactive”. As for `CC(=O)SCc1ccco1`, the Potency result is “inactive”. Take `CCCCCCCC/C=C\CCCCCCCC(N)=O`: the Potency entry was “inactive”.

With `CC[C@H](C)[C@@H](C(=O)O)n1sc2ccccc2c1=O`, the Potency result is “inactive”.

For the compound `C[C@@H](C1=C(CCN(C)C)Cc2ccccc21)c1ccccn1`, the Potency entry is “inactive”. The entry for `CCC(C)N(C)C(=O)c1cc2ccccc2c(-c2ccccc2Cl)n1` (stereo not given) is “inactive”; for `O=C(C(=O)c1ccc(Br)cc1)c1ccc(Br)cc1` it is “inactive”; for `C=C(C)C(=O)OCCOc1ccccc1` it is “inactive”.

For `CCCC(=O)OCC`, the Potency result is “inactive”. For the compound `CCOC(=O)C1=NN(c2ccccc2)C(=O)C1`, the Potency result is “inactive”. Consider `CCCCCCCCC(CO)CCCCCC` (stereo not given), for which the Potency result is “inactive”.

`CCCc1ccccc1`: the Potency entry was “inactive”. For `N#CCCNCCC#N`, the Potency entry is “inactive”. For the compound `CN(c1nccc(=O)[nH]1)C1CCN(c2nc3ccccc3n2Cc2ccc(F)cc2)CC1`, the Potency result was “inactive”. For `CCN(CCO)CCCC(C)Nc1ccnc2cc(Cl)ccc12` (stereo not given), the Potency result was “inactive”. As for `Oc1ccc(C(O)CNCCCCCCNCC(O)c2ccc(O)c(O)c2)cc1O` (stereo not given), the Potency entry was “inactive”. On to `Cc1cccc(C(C)(C)C)c1O`, for which the Potency entry is “inactive”. Turning to `FC(F)(F)C(F)(F)C(F)(F)C(F)(F)C(F)(F)C(F)(F)CCI`, the Potency entry was “inactive”. In the case of `CC(C)CC=O`, the Potency entry was “inactive”. The entry for `O=[N+]([O-])c1cccc(Cl)c1Cl` is “inactive”; for `CCCCCCCCCCCCCCC1CO1` (stereo not given) it is “inactive”; for `Cc1ncsc1CCO` it is “inactive”.

On to `CC[C@@H]1C[C@H](N(Cc2cc(C(F)(F)F)cc(C(F)(F)F)c2)C(C)=O)c2cc(C(F)(F)F)ccc2N1C(=O)OC(C)C`, for which the Potency result is “inactive”. The result for `C=Cc1c(C)c2cc3[nH]c(cc4nc(cc5nc(cc1[nH]2)C(C)=C5CCC(=O)O)C(CCC(=O)O)=C4C)c(C)c3C=C` reads “inactive”.
